Data as given in the supplement of paper PMC4954754.
± gives the uncertainty stated by the source.

These compounds were tested on HEK293T-Rex XBP1-RLuc (assay: XBP1-RLuc splicing reporter activation, triplicate, relative to 500 nM thapsigargin (% of thapsigargin); higher = stronger IRE1/XBP1s reporter activation). Conditions: 6.8 µM; 18 h; screen: confirmation.
Experimental: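 HEK293T-Rex cells stably expressing the ERSE-firefly luciferase (BiP promoter, ATF6-preferring) or XBP1-splicing Renilla luciferase (IRE1/XBP1s) reporter, 1536-well plates, compound at 6.8 µM for 18 hr at 37 °C; luminescence read […] and expressed as % activation = 100*(compound - median DMSO)/(median 500 nM thapsigargin - median DMSO). Primary screen was single-pass; confirmation screen in triplicate (mean ± SD).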

| Compound | XBP1-RLuc splicing reporter activation |
| --- | --- |
| Oc1ccc(-c2csc3nc(-c4ccccc4)nn23)c(O)c1 | 15.3 ± 1.7 |
| COc1ccccc1-c1cc(C(=O)Nc2cc(C)ccc2O)no1 | 7.78 ± 1.3 |
| Cc1ccc(/C=N/NC(=O)c2cccc(F)c2)cc1 | 2.01 ± 0.32 |
| CCOc1cc(/C=C2/NC(=O)N(c3cccc(Cl)c3)C2=O)ccc1O | 22.9 ± 1.5 |
| Cc1ccc(O)c(N=CC2=C(O)c3ccccc3C2=O)c1 | 24.1 ± 1.3 |
| Cc1ccc(-c2csc(Nc3ccc(O)cc3)n2)cc1 | 21.3 ± 2.7 |
| COc1ccc(Nc2nccn3c(-c4ccsc4)cnc23)cn1 | 3.91 ± 0.5 |
| N#Cc1c(NC(=O)c2ccc(Br)cc2)sc2c1CCCC2 | 1.92 ± 0.76 |
| Nc1ccc2nc(/C=C/c3ccco3)[nH]c2c1 | 17.8 ± 0.14 |
| O=C1/C(=C/c2ccc(O)c(O)c2)SC(=S)N1c1ccc(O)cc1 | 14.6 ± 1.1 |
| NC(=O)c1c(NC(=O)COc2ccccc2)sc2c1CCC2 | -0.209 ± 0.99 |
| Nc1ccc2nc(/C=C/c3ccccc3)[nH]c2c1 | 13.7 ± 0.35 |
| Nc1ccc2nc(-c3ccccn3)[nH]c2c1 | 18.7 ± 1.1 |
| COc1ccccc1-c1nnc(Nc2nc3c(OC)cccc3s2)o1 | 10.2 ± 1 |
| CCOc1cccc(/C=C2\NC(=S)N(C)C2=O)c1O | -2.09 ± 0.54 |
| CCOC(=O)c1sc(NC(=O)c2cccc3ccccc23)nc1C | 2.85 ± 0.37 |
| Cc1ccc(O)c(N/C=C/C(=O)c2ccc(F)cc2)c1 | 10.3 ± 7.9 |
| CCOc1ccc(NC(=O)c2ccc3c(c2)OCO3)c([N+](=O)[O-])c1 | -0.432 ± 2.4 |
| Cc1ccc(O)c(NC(=O)CSc2ccccc2)c1 | 10.5 ± 5.2 |
| COc1cccc(-c2cc(C(=O)Nc3cc(C)ccc3O)no2)c1 | 12.6 ± 4.8 |

| Compound | XBP1-RLuc splicing reporter activation |
| --- | --- |
| Oc1ccc(-c2csc(-c3ccccc3)n2)cc1O | 31.3 ± 3.1 |
| CN(c1ccccc1)S(=O)(=O)c1cccc(C(=O)NCCc2ccc(O)c(O)c2)c1 | 33.2 ± 0.95 |
| COc1cccc(C(=O)Nc2sc3c(c2C#N)CC(C)CC3)c1 (stereo not given) | 3.54 ± 0.93 |
| Cc1nc(-c2ccc(C(=O)Nc3ccc(O)cc3)cc2)cs1 | 19.3 ± 0.19 |
| CCCc1cc(C(=O)Nc2cc(C)ccc2O)no1 | 24.5 ± 4.7 |
| COc1cccc(-c2cc(C(=O)Nc3cc(C)ccc3O)on2)c1 | 12.2 ± 1.9 |
| COc1cccc(-c2nc3ccc(N)cc3[nH]2)c1 | 9.9 ± 1.3 |
| O=C1NC(=Nc2ccccc2)S/C1=C/c1ccc(O)c(O)c1 | 20.9 ± 2.1 |
| OCCNc1nc(Nc2ccc(Cl)cc2)nc2ccccc12 | 32.6 ± 2.5 |
| COc1ccc(/C=N/NC(=O)c2cccc(F)c2)cc1Br | 1.01 ± 0.87 |
| COc1ccc(-c2csc(-c3ccc(O)cc3)n2)cc1 | 8.78 ± 1.3 |
| Nc1ccc2nc(-c3ccc(Br)cc3)[nH]c2c1 | 12.5 ± 2 |
| O=C(N/N=C/c1cccc(O)c1O)c1ccccn1 | 27 ± 0.75 |
| CN(C)c1ccc(-c2nc3ccc(N)cc3[nH]2)cc1 | 13.4 ± 0.35 |
| COc1ccc(-c2cnnc(N/N=C/c3ccc(O)c(O)c3)n2)cc1 | 24 ± 2.2 |
| CCc1nc2sc(C(=O)c3ccccc3)c(N)c2cc1C | 2.72 ± 1.5 |
| Oc1ccc(/C=N/Nc2cccc3cccnc23)c(O)c1 | 26 ± 1.3 |
| CC(C)NC(=O)c1cc(-c2ccc(O)cc2)on1 | 18.5 ± 1.6 |
| Cc1ccc(O)c(N/C=C/C(=O)c2cccs2)c1 | 4.09 ± 1.2 |
| CCOc1cccc(C(=O)Nc2ccc(Br)cn2)c1 | 2.81 ± 1.5 |
